# Only some compounds are listed: those with a hit (about 4.6% of all), similar ones and a draw of the others.
# PfHsp90 yeast 2 – growth inhibition of PfHsp90-expressing yeast, primary screen, antimalarial PfHsp90 inhibitor project, S. cerevisiae, BacTiter-Glo luminescence, single point, set 2 | BacTiter-Glo ATP, 48 h; yeast lacking PDR1 and PDR3 efflux regulators | inhibition, % at 9.4 µM | 310,000 compounds, 0.32% hits | AID 504621, 2011;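 active = every replicate shows inhibition above about 80%, whatever the replicate mean, limit read from the data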;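 also: 0% = DMSO neutral controls and 100% = 20 µM radicicol positive controls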
# tim23-1 inh – growth inhibitors of tim23-1 mutant yeast, primary screen, luminescence, uHTS; S. cerevisiae tim23-1 growth, BacTiter-Glo luminescence, 24 h; inhibition, % at 20 µM; 330,000 compounds, 1.3% hits; AID 463212, 2010;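 active = growth inhibition of the mutant yeast at or above 50%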;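 also: temperature-sensitive mutant grown at 25 °C; plate controls were DMSO-treated mutant yeast for no effect and medium wells lacking yeast for full effect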
# tim10-1 inh – growth inhibitors of tim10-1 mutant yeast, primary screen, luminescence, uHTS; S. cerevisiae tim10-1 ts strain growth, BacTiter-Glo, 24 h; inhibition, % at 20 µM; 330,000 compounds, 2.2% hits;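 active = inhibition of at least 40%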;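 also: mutant grown at 25 °C; 0% = DMSO wells with yeast and 100% = wells holding no yeast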
# NLRP3 yeast inh – NALP3 inflammasome inhibitors in reconstituted yeast, primary screen, luminescence, uHTS | Yeast reconstituted NLRP3/ASC/caspase-1, beta-gal luminescence, 24 h | inhibition, % at 10 µM | 330,000 compounds, 0.39% hits | AID 2825, 2010;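 active = inhibition of 50% or more; inactive = inhibition below 50%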;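 also: plate controls were induced DMSO wells for no effect and uninduced yeast grown without galactose for full effect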
# TIM10 inh – growth inhibitors of isogenic TIM10 control yeast, primary screen, counter-screen for tim10-1 yeast inhibitor project, luminescence, uHTS | S. cerevisiae TIM10 strain growth, BacTiter-Glo luminescence, 24 h | inhibition, % at 10 µM | 330,000 compounds, 1.4% hits | AID 463195, 2010;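 active = inhibition of 40% or more at the single tested concentration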;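 also: wild-type TIM10 isogenic control strain grown at permissive 25 °C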
# SKKanGAS inh – S. pyogenes SKKanGAS growth inhibitors in kanamycin, primary screen, streptokinase expression inhibitor project, SKKanGAS strain, BacTiter-Glo luminescence; 6 h; inhibition, % at 7.5 µM; 300,000 compounds, 1.3% hits;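 active = mean replicate score, as percent of positive control median, at least 50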;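 also: strain carries kanamycin resistance gene driven by streptokinase promoter and grows in 40 µg/ml kanamycin; loss of luminescence reflects streptokinase promoter inhibition or plain growth inhibition; 0% = median of DMSO wells and 100% = positive control at its reference dose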
# * marks the source's active call; other numbers are inactive results; . = no result shown.
SMILES,PfHsp90 yeast 2,tim23-1 inh,tim10-1 inh,NLRP3 yeast inh,TIM10 inh,SKKanGAS inh
CCOC(=O)N1CCC2(CC1)C(C#N)=C(N)Oc1n[nH]c(C)c12,2,3,3,10,-3,2
CCN(CC)c1ccc(N2C(=O)/C(=C/c3cccnc3)SC2=S)cc1,-11,0,14,9,-7,10
O=C(CSc1ccc2nnc(-c3cccnc3)n2n1)Nc1ccc(F)cc1F,5,7,19,15,4,2
CCn1c(-c2ccccc2)c[nH]c1=S,6,-10,1,16,-1,72*
COc1cccc(CSc2nnc(-c3ccc(F)cc3)o2)c1,9,11,4,24,-6,-12
CCc1cc2c(=O)[nH]c(-c3ccccn3)nc2s1,-3,-136,10,41,18,55*
Cc1cc(Cl)ccc1OCC(=O)OCC(=O)c1c(N)n(C)c(=O)n(C)c1=O,7,27,14,5,9,.
O=C(NC1CCCC1)C(c1ccccn1)N(C(=O)c1csnn1)c1ccccc1F (configuration not stated),15,4,-3,16,13,3
COc1ccc(OC)c(CCNC(=O)C(=O)Nc2ccc3nc4n(c(=O)c3c2)CCCCC4)c1,-20,14,17,-1,14,57*
Clc1ccc(-c2ccc(CNCc3ccccn3)o2)cc1,-61,-1,19,18,-1,57*
S=C(NCCSCc1ccccc1Cl)Nc1ccccc1,-5,34,29,18,38,20
Cc1ccccc1/C=N/Nc1nc2ccccc2[nH]1,-5,36,31,19,17,68*
CSCCC(NC(=O)c1ccco1)C(=O)Nc1ccc(C)cn1 (configuration not stated),.,3,1,21,-1,-11
O=C(O)c1ccc(N=Nc2c(O)[nH]c3cc(Cl)ccc23)cc1,-8,8,10,19,8,70*
CC(C)=CCc1cc([C@@H]2CC(=O)c3ccc(O)c(CC=C(C)C)c3O2)ccc1O,-72,27,19,14,9,86*
Cc1[nH]c2ccccc2c1/C=N/Nc1nc2ccccc2[nH]1,1,9,6,20,-29,61*
COc1ccc(/C=N/Nc2nc(Nc3ccccc3)nc(N3CCCC3)n2)cc1,-11,24,10,12,-2,56*
Cc1ccc(-c2nn(C(C)(C)C)c3ncnc(NS(=O)(=O)c4ccc([N+](=O)[O-])cc4)c23)cc1,-14,41,37,24,32,-8
COc1ccccc1NC(=O)C(=N\O)/C(C)=N/O,21,3,-1,15,-7,-5
COCCNC(=S)N/N=C/c1ccc(OCc2ccc(C(=O)OC)cc2)cc1,-9,-15,22,5,6,-6
Cc1cccc(CSc2nc3sc(C)c(C)c3c(=O)n2Cc2ccco2)c1,1,20,21,-8,-2,9
COc1ccc(-n2c(=O)c3c4c(sc3n3c(=S)[nH]nc23)CCC4)cc1,2,-5,6,2,-5,65*
CCCCc1c(C)nn(-c2nnc3c4ccccc4n(CC)c3n2)c1C,-34,30,39,9,26,76*
COc1ccc2c(C)nc(Nc3nc(-c4ccccc4)cc(=O)[nH]3)nc2c1,17,17,36,36,-28,74*
O=C(Oc1cccc(Nc2ncnc3ccccc23)c1)c1ccccc1Cl,-26,36,25,14,2,61*
SMILES,PfHsp90 yeast 2,tim23-1 inh,tim10-1 inh,NLRP3 yeast inh,TIM10 inh,SKKanGAS inh
O=C(Nc1nnc(-c2ccccc2)o1)c1cc(Cl)sc1Cl,-69,12,21,5,22,89*
O=[N+]([O-])c1cccc(SSc2cccc([N+](=O)[O-])c2)c1,110*,.,.,.,.,.
Cc1cccc2sc(NNC(=O)c3ccc(S(=O)(=O)N4CCc5ccccc5C4)cc3)nc12,-41,19,-3,10,-31,59*
CC(=O)NC1=NC(=O)/C(=C/c2cc(C)n(-c3cccc(C(=O)O)c3)c2C)S1,-25,-4,2,-12,7,34
O=c1oc2ccccc2cc1-c1nc(-c2ccccc2)no1,16,-8,-1,49,6,-2
CC1CCC(NC(=O)C(C)N2C(=O)C3CCCCC3C2=O)CC1 (configuration not stated),27,18,1,18,11,.
CCCc1[nH]n(-c2nc3ccccc3s2)c(=O)c1C=NCCCOC,3,6,7,3,20,1
Cn1c(=O)c2c(SCC(=O)N3CCOCC3)nc(-c3ccccc3F)nc2n(C)c1=O,33,11,7,14,-8,61*
Cc1ccc(N2C(=O)c3ccccc3NC2(C(=O)O)c2ccccc2)cc1Cl (configuration not stated),22,-1,9,-3,15,-4
Cc1nnc(SCC2=C(C(=O)O)N3C(=O)C(NC(=O)Cn4nc(C(F)F)c(Cl)c4C)C3SC2)s1 (configuration not stated),20,7,7,7,11,96*
Cc1ccc(NC(=O)NC(=S)NC(=O)c2ccccc2)cc1,-3,-10,-19,-2,-2,-5
COc1ccccc1OCCNC(=O)c1ccc(C(C)(C)C)cc1,2,40,29,-6,33,-7
CCC[C@@H]1C[C@@]1(CCC)[C@@H](NP(=O)(c1ccccc1)c1ccccc1)c1ccc(C(=O)OC)cc1,.,28,26,10,20,97*
O=[N+]([O-])c1ccc(/C=[N+](\[O-])CCO)o1,9,11,3,12,4,84*
O=C(O)C(NS(=O)(=O)c1ccc(F)cc1)c1ccccc1 (configuration not stated),9,12,16,5,-1,5
CCNC(=O)COC(=O)c1cc(-c2ccc(OC)cc2)nc2ccccc12,6,42,18,26,20,4

# Screening data: PubChem BioAssay, several laboratories
